Assay results published in the supplement of paper PMC9925115.

What follows are compounds tested on FLX1 + dox-induced PRKAR1A G325D (assay: difference in log2 fold change of viability vs plate median (dox-induced PRKAR1A G325D minus uninduced); higher = compound less effective when PKA is inhibited). Conditions: concentration: not stated (2 or 5 uM); 5 days.
Method: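 For each plate a log2 fold change vs the plate median was derived, and the values without dox were subtracted from those with dox, averaged over three biological replicates.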

Row | Compound | difference in log2 fold change of viability
1 | O=c1[nH]c2ccc(Cl)cc2c(N[C@@H]2CN3CCC2CC3)c1-c1nc2ccccc2[nH]1 | -0.0624
2 | CC(C)(C)c1cc(C=C(C#N)C#N)cc(C(C)(C)C)c1O [Tyrphostin 9] | 0.375
3 | CC(C)(C)c1cc(C=C(C#N)C#N)cc(Br)c1O | 0.78
4 | CCN1CCN(C(=O)Cc2ccc(Nc3ncc(F)c(Nc4ccc(C(=O)Nc5ccccc5Cl)cc4)n3)cc2)CC1 [Aurora A Inhibitor I] | -0.138
5 | Cc1ccccc1-n1c(Cn2ncc3c(N)ncnc32)nc2cccc(C)c2c1=O | -0.0566
6 | Cn1cc(C2=C(c3cn(C4CCN(Cc5ccccn5)CC4)c4ccccc34)C(=O)NC2=O)c2ccccc21 | -0.214
